sPLA2-III inh: Blocks human group III sPLA2 activity; QFRET BODIPY PC-A2 liposome hydrolysis, fluorescence; 370,000 compounds, 0.56% hits; Q9NZ20; inhibition, % at 12.2 µM;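 active = inhibition above mean plus 3 SD of compounds lying within the high and low control bounds, cut at about 19% in these data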;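 also: 0% = median of test compound wells and 100% = no enzyme DMSO wells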
ADAM17 inh: inhibitors of human ADAM17. recombinant ADAM17, EDANS/DABCYL FRET peptide cleavage. inhibition, % at 6.95 µM. P78536. AID 720648. 370,000 compounds, 0.83% hits;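 active = inhibition above the mean of compounds lying between control limits plus 3 SD, set per campaign, cut at about 8.5% in these data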;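 also: 0% = DMSO-only wells as the low control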
NR3A LBD binder: NR3A (human) ligand-binding domain modulation; Tm shift relative to glycine control, % at 25 µM; NR3A LBD differential scanning fluorimetry, Tm shift; 0% = protein alone, 100% = glycine-bound protein; 340,000 compounds, 2.5% hits;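 active = melting temperature shift of at least 10% of the positive control shift, at one fixed dose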
ADAM10 inh: inhibits human ADAM10; O14672; recombinant ADAM10, EDANS/DABCYL FRET peptide cleavage, 3 h; inhibition, % at 7 µM; 370,000 compounds, 0.62% hits;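 active = inhibition above a per-campaign cutoff equal to the mean of compounds falling between control-based bounds plus 3 SD, cut at about 20% in these data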;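 also: 0% = DMSO wells while the 100% control is not disclosed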
FAS TE block: blocks the thioesterase domain of human fatty acid synthase; P49327; recombinant FAS-TE, OMFH fluorogenic substrate, fluorescence endpoint; inhibition, % at 15 µM; 360,000 compounds, 0.67% hits;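 active = compounds whose normalised, plate-corrected inhibition of enzyme fluorescence in the single-dose primary screen is 50% or more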;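 also: 0% = DMSO with enzyme and 100% = substrate without enzyme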
ADAM10 counter: counter-screen for ADAM17 exosite inhibitors: inhibitors of human ADAM10. shares compounds with ADAM17 inh. inhibition, % at 6.95 µM. recombinant ADAM10, EDANS/DABCYL FRET peptide cleavage, 3 h. 2,900 compounds, 47% hits. AID 743256;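 active = mean inhibition over the triplicate runs exceeds the activity threshold set in the earlier primary screen, cut at about 20% in these data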;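 also: 0% = DMSO wells and 100% = marimastat wells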
ADAM17 confirm: human ADAM17 inhibition, confirmation; shares compounds with ADAM17 inh; recombinant ADAM17, EDANS/DABCYL QFRET peptide cleavage; inhibition, % at 6.95 µM; 2,900 compounds, 65% hits; AID 743257;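 active = mean inhibition across replicates above the hit cutoff set in the primary screen, cut at about 8.5% in these data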;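 also: 0% = DMSO wells and 100% = marimastat wells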
* hit, by the source's call; · = not tested or not shown. Shown are actives, neighbours in structure and some others; about 4.3% of the full set was active somewhere.

SMILES | sPLA2-III inh | ADAM17 inh | NR3A LBD binder | ADAM10 inh | FAS TE block | ADAM10 counter | ADAM17 confirm
COc1ccc(NC(=O)O/N=C/c2ccc(Br)cc2)cc1 | -1 | 10* | 34* | 13 | 15 | -1 | 1
COCC(C)n1c(C)cc(C(=O)CSc2nnc(Nc3ccccc3F)s2)c1C (configuration not stated) | -15 | 15* | -3 | 15 | 4 | 1 | 2
Cc1ccc(NC(=O)COc2ccccc2)cc1S(=O)(=O)N1CCCCC1 | -9 | 2 | · | -7 | 6 | · | ·
C#Cc1ccc([C@H]2C=C(C(=O)NCc3ccccc3)O[C@@H](OCC)[C@@H]2CCCO)cc1 | -5 | 0 | -3 | 1 | 0 | · | ·
CC(=O)NC12CC3CC(C1)CC(C(=O)Nc1nc4ccc(F)cc4s1)(C3)C2 | -9 | 8.6* | -3 | -4 | 3 | -2 | 2
CCCCc1c(-c2ccccc2OC)ncn1Cc1ccc(C(C)(C)C)cc1 | 0 | 1 | · | 11 | · | · | ·
COC(=O)[C@]12C[C@H](CC(=O)NCc3ccc(OC)c(OC)c3)C(=O)N(Cc3ccc(Cl)cc3Cl)C1=C[C@H](C(C)C)O[C@@H]2C1CC1 | -18 | 4 | · | 11 | · | · | ·
C[C@H](O)[C@@H]1CN2CCc3ccc(-c4ccc5c(c4)OCO5)cc3[C@@H]2C[C@@H]1N(C)C(=O)c1ccco1 | -11 | -2 | · | -3 | · | · | ·
S=C(NCCc1ccc(Cl)cc1)Nc1ccc(Cl)cc1Cl | 4 | 16* | 18* | 29* | 42 | 34* | 19*
COc1ccc(C2c3ccc4ccccc4c3Oc3ncn(CCN4CCOCC4)c(=N)c32)cc1 (configuration not stated) | -28 | 9.2* | -3 | 18 | 5 | 12 | 8
CCCNC(=O)NC(=O)COC(=O)c1cccc(NS(=O)(=O)c2ccc(F)c(F)c2)c1 | -24 | -3 | -5 | 6 | -3 | · | ·
O=C(N/N=C/c1cccnc1)c1ccc([N+](=O)[O-])cc1 | 12 | 8.9* | -1 | 14 | 1 | 12 | 9.0*
Cc1ccc(NC(=O)CN2C(=O)NC(Cc3c[nH]c4ccccc34)C2=O)cc1S(=O)(=O)N1CCCCC1 (configuration not stated) | -121 | 11* | 12* | 19 | 8 | 22* | 14*
CCOC(=O)Cc1csc(NC(=O)COc2ccccc2)n1 | 2 | 10.0* | -1 | 11 | -5 | -9 | -1
COc1cc(CNC(=O)c2cccc(COc3ccc(Cl)cc3)c2)cc(OC)c1 | -43 | 8.7* | -4 | 17 | 29 | 24* | 11*
Cc1cc(C)cc(N=Cc2ccc([N+](=O)[O-])s2)c1 | 9 | -3 | -20 | -3 | -9 | · | ·
FC(F)(F)c1ccccc1Cn1ccc2ccc(-c3ccc4ccn(Cc5ccccc5C(F)(F)F)c4c3)cc21 | 6 | 0 | · | 4 | · | · | ·
O[C@@H](Cc1ccccc1)[C@@H](/C=C/c1ccccc1)N(Cc1ccccc1)Cc1ccccc1 | -8 | -3 | · | -1 | · | · | ·
CCOC(=O)C1=C(C(=O)OCC)C2N(Cc3ccc(C#N)cc3)c3ccccc3[C@@]23C[C@@H](C(=O)OC)N(S(=O)(=O)c2ccc(OC)cc2)C3=N1 (some centres not stated) | -1 | 12* | · | 16 | · | 19 | 12*
O=[N+]([O-])c1ccc(N/N=C/c2c[nH]c3ccccc23)cc1 | -42 | 9.6* | 30* | 17 | 24 | 17 | 8
Cc1ccc(NC(=O)NNC(=O)CCn2nc(C)c([N+](=O)[O-])c2C)cc1C | -9 | -1 | · | -7 | · | · | ·
O=c1c2c(n3nnnc3n1Cc1ccc(Cl)cc1)-c1ccccc1CC21CCCC1 | 0 | -4 | · | -7 | · | · | ·
Cc1cccc(Nc2nnc(SCC(=O)c3ccc(Br)s3)s2)c1C | -51 | 12* | -1 | 12 | 20 | 16 | 12*
CN(C)S(=O)(=O)c1ccc(Cl)c(NC(=O)COC(=O)CCC2CCCCC2)c1 | -46 | 12* | -14 | 18 | 23 | 32* | 17*
COc1ccc2[nH]cc(C(C)c3ccccc3O)c2c1 (configuration not stated) | -31 | -4 | · | 0 | · | · | ·
SMILES | sPLA2-III inh | ADAM17 inh | NR3A LBD binder | ADAM10 inh | FAS TE block | ADAM10 counter | ADAM17 confirm
Cc1ccc([N+](=O)[O-])cc1NC(=S)NC(=O)C(C)(C)C | 11 | 4 | -4 | 6 | 10 | · | ·
CCN(CC)C1Oc2cc3c(cc2C(c2cc(OC)c(OC)c(OC)c2)C1C)OCO3 (configuration not stated) | 7 | 9.9* | 2 | 9 | 13 | 11 | 9.9*
COc1cccc(CCNS(=O)(=O)c2c(C)n[nH]c2C)c1 | 4 | 0 | · | 2 | · | · | ·
CC(C)CC1NC(=O)c2ccc(Cl)cc2-n2c1nc1cc(F)ccc1c2=O (configuration not stated) | 7 | 11* | · | 9 | · | 21* | 12*
COc1ccc(NC(=O)N(C)C[C@H]2Oc3ccc(NC(=O)Nc4ccc(C(F)(F)F)cc4)cc3C(=O)N([C@H](C)CO)C[C@@H]2C)cc1 | -18 | 8.7* | 7 | 14 | 2 | 36* | 18*
CN1C(C(=O)Nc2cccc(O)c2)=CC(c2cccs2)=NS1(=O)=O | -15 | 9.7* | -5 | 13 | 4 | 18 | 7
C[C@H](CO)N1C[C@H](C)[C@@H](CN(C)C(=O)Nc2ccc3c(c2)OCO3)Oc2ccc(NC(=O)Cc3ccccc3)cc2C1=O | -9 | -3 | -2 | -5 | -5 | · | ·
C[C@@H]1CN([C@H](C)CO)C(=O)c2cc(NC(=O)Cc3cn(C)c4ccccc34)ccc2O[C@H]1CN(C)C(=O)Nc1ccc2c(c1)OCO2 | -27 | 14* | -5 | 18 | 0 | 5 | 5
CN1CCN(C(c2ccccn2)c2cc(Cl)c3cccnc3c2O)CC1 (configuration not stated) | 10 | 18* | -3 | 2 | -7 | 43* | 45*
CCOC(=O)C1=C(C(=O)OCC)C2N(Cc3ccc(Br)cc3)c3ccccc3[C@@]23C[C@@H](C(=O)OC)N(S(=O)(=O)c2ccc(OC)cc2)C3=N1 (some centres not stated) | 4 | -5 | · | -11 | · | · | ·
N/C(=N\N=C\c1ccc2c(c1)OCO2)c1nonc1N | 13 | 9.8* | -3 | 20 | -1 | 11 | 6
CCOC(=O)Cc1csc(NC(=O)c2cc(C)c(C)s2)n1 | -8 | 11* | -1 | -10 | 1 | 5 | 8.9*
O=C1NC(Cc2ccccc2)c2nc3ccc(Cl)cc3c(=O)n2-c2ccc(Cl)cc21 (configuration not stated) | 0 | -7 | · | -28 | · | · | ·
COc1ccc(C2c3ccc4ccccc4c3Oc3ncn(CCN4CCOCC4)c(=N)c32)cc1OC (configuration not stated) | -14 | 8.6* | 1 | 11 | 6 | 12 | 9.2*
COC(=O)C1=C(C)NC(C)=C(C(=O)OC)C(N2C(=O)CCC2=O)C1 (configuration not stated) | 0 | -3 | · | -6 | · | · | ·

Screens (PubChem)
